In the library only some 2.9% were active in any assay of this set; here they are far more common.
SKN-1 inh: suppressors of acrylamide-induced Pgst-4::GFP reporter in worms, primary screen, SKN-1 inhibitor project, whole organism, uHTS, GFP/RFP fluorescence ratio, strain VP596; 360,000 compounds, 0.49% hits; inhibition, % at 21.8 µM; C. elegans VP596 Pgst-4::GFP/RFP ratio, 24 h;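 active = interference check ratio from 0.5 to 1.5 plus GFP to RFP signal ratio inhibition reaching or exceeding a fixed threshold, cut at about 30% in these data, passing the limit was not always enough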
NR1D1 modulator: modulators of Rev-erb alpha DNA binding, primary screen, biochemical, FITC-DNA, fluorescence polarization, uHTS; Nuclear receptor subfamily 1 group D member 1 (Homo sapiens), P20393; Rev-erbα–FITC-DNA binding, 90 min; activity, % at 10 µM; 370,000 compounds, 0.79% hits; AID 1259318, 2017;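 active = activity above about 14%, limit read from the data; passing the limit was not always enough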;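 note: 0% = DMSO wells with 35 nM protein and 100% = DMSO wells with 750 nM protein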
Target sequence (P20393 whole entry, looked up): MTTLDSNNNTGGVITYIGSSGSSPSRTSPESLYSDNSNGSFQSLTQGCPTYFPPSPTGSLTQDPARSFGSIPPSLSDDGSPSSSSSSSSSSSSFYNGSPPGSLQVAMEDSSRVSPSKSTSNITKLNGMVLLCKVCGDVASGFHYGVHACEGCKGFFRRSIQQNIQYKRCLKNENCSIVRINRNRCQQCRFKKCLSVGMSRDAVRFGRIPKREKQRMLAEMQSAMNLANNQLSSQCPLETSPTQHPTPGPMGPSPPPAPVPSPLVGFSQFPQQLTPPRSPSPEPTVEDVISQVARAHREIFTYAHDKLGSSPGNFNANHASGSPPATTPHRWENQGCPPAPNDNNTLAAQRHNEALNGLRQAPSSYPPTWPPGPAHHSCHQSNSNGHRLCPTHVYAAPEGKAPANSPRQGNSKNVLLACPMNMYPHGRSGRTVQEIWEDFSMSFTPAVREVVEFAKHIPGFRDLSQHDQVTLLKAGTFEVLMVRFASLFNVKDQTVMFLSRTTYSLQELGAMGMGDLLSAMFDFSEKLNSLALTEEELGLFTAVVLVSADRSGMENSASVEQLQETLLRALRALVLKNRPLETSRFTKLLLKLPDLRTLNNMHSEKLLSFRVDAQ
EP2 modulator: EP2 receptor modulators, cAMP readout, primary screen, cell-based, HTRF cAMP, PGE2 stimulation. Prostaglandin E2 receptor EP2 subtype (Homo sapiens), P43116. EP2-expressing cells, cAMP HTRF FRET, PGE2 co-stimulation. induction, % at 25 µM. 260,000 compounds, 0.83% hits. AID 940, 2007;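 active = compounds whose cAMP rise, as percent of the full-agonist control response, exceeds 60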;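 note: rat C6 glioma line stably carrying human EP2 under a CMV promoter; the protocol text gives 20 µM as final concentration; 100% = response of wells given 1 µM PGE2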
RAM network inh: inhibitors of the yeast RAM network, primary screen, dse1pr::URA3 reporter, 5-FOA selection. S. cerevisiae dse1pr::URA3 reporter, 5-FOA growth OD615, 2 d; analog-sensitive cbk1-as2 kinase mutant strain. inhibition, % at 50 µM. 190,000 compounds, 1.8% hits. AID 868, 2007;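 active = inhibition above a set limit, 3 SD over mean compound inhibition, cut at about 8.4% in these data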;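 note: 0% = DMSO-only wells with no growth and 100% = 10 µM 1-NA-PP1 full growth; inhibition rescues growth on 5-FOA so higher OD means more RAM inhibition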
PG9 binder: binders of HIV-1 gp120 antibody PG9, primary screen, biochemical, TR-FRET. HIV-1 gp120 / PG9 antibody interaction. TR-FRET gp120-PG9 antibody binding. inhibition, % at 6.7 µM. 360,000 compounds, 0.43% hits. AID 624416, 2012; in the data active = inhibition above about 8.5%
PGE2 EP2 inh: human EP2 receptor antagonists, primary screen, TR-FRET cAMP, C6 glioma cells; Prostaglandin E2 receptor EP2 subtype (Homo sapiens), P43116; C6 glioma cells expressing human EP2; cells stimulated with saturating PGE2; inhibition, % at 25 µM; 260,000 compounds, 0.52% hits; AID 1422, 2008;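 active = percent inhibition above 40 after rounding to a whole number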;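 note: rat C6 glioma host cells with rolipram phosphodiesterase inhibitor present; the protocol text gives 20 µM as final concentration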
The depositor's hits bear a star; x = no result shown.

SMILES	SKN-1 inh	NR1D1 modulator	EP2 modulator	RAM network inh	PG9 binder	PGE2 EP2 inh
CCOC(=O)CC(=O)CSc1nc2c(sc(=S)n2-c2ccc(OCC)cc2)c(=O)[nH]1	-3	-1	23	8.7*	-1	3
O=C(Cn1cnc2sc(-c3ccccc3)cc2c1=O)NCc1ccccc1	25	-8	-32	1	-1	11
O=C1c2cccc(O)c2C(=O)c2c(O[C@@H]3O[C@H](CO)[C@@H](O)[C@H](O)[C@H]3O)cccc21	x	x	-17	x	x	52*
O=C(Cc1ccccc1)NC(=S)Nc1ccc2oc(-c3ccccc3F)nc2c1	15	10	25	6	-1	22
Nc1c(C(=O)Nc2ccc(F)cc2)sc2nc(-c3ccco3)ccc12	45*	-21	-35	3	6	25
CCC1(C)Cc2ccccc2-c2nc[nH]c(=O)c21 (configuration not stated)	6	-5	x	x	-1	x
O=C(CCCc1nc(-c2ccccc2)no1)NC1CCCOC1 (configuration not stated)	x	x	-49	x	x	1
CCS(=O)(=O)N1CCN(S(=O)(=O)c2ccc(S(=O)(=O)N3CCCCC3)cc2)CC1	x	x	-17	x	x	4
COc1ccc(N(C(=O)CNC(=O)c2ccco2)C(C(=O)NC2CCCCC2)c2cccnc2)cc1 (configuration not stated)	38*	3	x	x	0	x
Cc1c(C=Nc2ccc(SC#N)c(Cl)c2)c(O)[nH]c(=O)c1C#N	x	x	-5	x	x	8
COc1ccc2c(c1)cc(C)c1nnc(SCC(=O)N3CCCCCC3)n12	x	x	-32	x	x	8
CNC(=O)c1ccc(-c2sc3nc(N4CCOCC4)c4c(c3c2N)CC(C)(C)OC4)o1	2	1	-13	5	-14	29
CCOc1cc(CNc2ccc(O)cc2)ccc1OCc1ccc(Cl)cc1Cl	41*	x	38	5	x	16
CCCSc1nc2c3c(sc2c(=O)[nH]1)CC(C)(CC)OC3 (configuration not stated)	5	-3	28	8.8*	-1	4
O=[N+]([O-])c1ccc(NC(=S)NCCc2ccc(Cl)cc2)cc1	5	3	-18	3	-1	74*
C(=N\Nc1nc(-c2ccccn2)nc2ccccc12)/c1ccccc1	x	x	69*	x	x	11
CCOc1ccc(-c2nnc(-c3cccs3)o2)cc1	70*	2	2	1	0	10
O=C(NCc1ccccc1)C1=C[C@@H](c2csc3ccccc23)C[C@@H](OCCCCO)O1	x	-6	-14	11*	-3	4
c1ccc(CSc2ncnc3ccccc23)cc1	59*	12	40	-2	0	8
COc1ccc(-c2cc(C(F)(F)F)nc(SCC(=O)NCc3ccncc3)n2)cc1OC	x	x	-13	x	x	11
C[C@H](CCC(=O)O)[C@H]1CC[C@H]2[C@@H]3[C@@H](O)C[C@H]4C[C@@H](O)CC[C@]4(C)[C@H]3C[C@@H](O)[C@]12C	x	x	32	x	x	45*
COC(=O)CC1=NN(c2ccccc2)C(=O)/C1=C\c1ccc(OC)cc1	-1	2	-84	9.5*	0	14
CCOC(=O)C1CCN(C(c2cc3cccc(C)c3[nH]c2=O)c2nnnn2CCOC)CC1 (configuration not stated)	x	x	-23	x	x	9
CCC(CC)c1nnc(NC(=O)c2ccc(OC)cc2)s1	x	x	-34	x	x	11
COc1ccc(NC(=O)CSc2nc3sc(C)c(C)c3c(=O)[nH]2)c(OC)c1	x	x	-19	x	x	20
SMILES	SKN-1 inh	NR1D1 modulator	EP2 modulator	RAM network inh	PG9 binder	PGE2 EP2 inh
O=C(O)c1cccc(N2C(=O)c3cccc4c(Cl)ccc(c34)C2=O)c1	14	0	26	1	0	6
COc1ccc(NC(=O)CN(c2ccc3c(c2)OCO3)S(C)(=O)=O)cc1	x	x	-17	x	x	6
CCCCOC(=O)c1ccc(NC(=S)NC(=O)c2ccco2)cc1	4	-2	x	x	-3	x
CC(C)NC(=O)CN1CCN(c2cccc3c2C(=O)c2ccccc2C3=O)CC1	x	x	-24	x	x	8
Cc1onc(-c2c(F)cccc2Cl)c1C(=O)N[C@@H]1C(=O)N2[C@H]1SC(C)(C)[C@H]2C(=O)O	x	x	20	x	x	55*
FC(F)(F)c1nc2nc(Cl)c(Cl)nc2[nH]1	1	3	x	x	-1	x
O=C(CCCN1C(=O)/C(=C\c2ccccc2)SC1=S)Nc1ccc(C(=O)O)cc1	8	-5	x	x	-2	x
Cn1c(/C=C(\C#N)C(N)=S)ccc1-c1ccc(Br)cc1	5	5	-5	9.6*	-1	0
Cc1ccc(CN2CCSc3ccc(C(=O)NCc4ccccn4)cc32)cc1	6	2	61*	1	1	9
CC1CCN(C(=O)C(C)Sc2nc(-c3ccccc3)cc(C(F)(F)F)n2)CC1 (configuration not stated)	4	1	18	8.8*	1	4
COc1cc2cc(CN(CCO)S(=O)(=O)c3cccc4nsnc34)c(=O)[nH]c2cc1OC	x	x	-24	x	x	13
Cc1ccc(CN(CC(=O)NC2CCCC2)C(=O)CSc2nnc(COc3ccccc3)o2)cc1	7	0	48	8.7*	0	4
c1ccc2c(c1)NC(c1ccncc1)n1c-2nc2ccccc21 (configuration not stated)	34*	-22	26	1	-1	10
COc1cc(OC)cc(C(=O)N[C@H](C(=O)OCC(=O)Nc2ccc(F)c(F)c2)C(C)C)c1	6	-2	29	8.6*	-1	4
CCC(C(=O)Nc1cccc(S(=O)(=O)N(C)c2ccccc2)c1)c1ccccc1 (configuration not stated)	40*	-14	x	x	1	x
Cc1ccc(CN(CCCn2ccnc2)Cc2ccccc2F)s1	x	x	40	x	x	8
CCC1(C)Cc2ccccc2-c2nc(NCCO)n(-c3ccccc3)c(=O)c21 (configuration not stated)	17	-4	-1	1	0	12
CCOC(=O)c1ccc2nc(NC(C)=O)sc2c1	11	3	13	2	1	2
Cc1cc(C)c2nc(SCC(=O)Nc3nc(C)c(C)s3)cc(C)c2c1	x	x	61*	x	x	19
CSc1cc(-c2ccccc2)n(Cc2ccc(Cl)cc2Cl)c(=O)c1C#N	4	4	22	4	-2	9
COc1cc(/C=C/C(=O)OCC(=O)NCCC2=CCCCC2)ccc1O	-13	-9	-10	1	-1	8
CC(=O)c1cccc(NC(=O)N2CCCC2C(=O)Nc2c(C)cccc2C)c1 (configuration not stated)	37*	6	18	0	1	9

Screening data deposited in PubChem BioAssay by several laboratories.
